Experiment in all cases: DAPPL (digital affinity profiling via proximity ligation, sequencing); 10 mM Tris-HCl pH 7.5, 50 mM NaCl, 1 mM DTT, 4% glycerol, room temperature, 30 min; GST-TFs on glutathione beads, 16-mer random dsDNA library, 0.1% formaldehyde crosslink after washing; high values mean tight binding
One test deals with T1, FEV (Homo sapiens, UniProt Q99581 1-238).
T1 sequence: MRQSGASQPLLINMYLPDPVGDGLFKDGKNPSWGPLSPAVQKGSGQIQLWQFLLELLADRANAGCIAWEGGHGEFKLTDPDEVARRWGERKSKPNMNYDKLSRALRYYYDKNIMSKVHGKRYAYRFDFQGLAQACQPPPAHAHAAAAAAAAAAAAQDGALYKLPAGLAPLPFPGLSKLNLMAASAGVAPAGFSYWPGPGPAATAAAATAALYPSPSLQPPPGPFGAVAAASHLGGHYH
The conditions noted are these: protein: recombinant; tags: N-terminal GST; dsDNA, one strand shown. A digest of the protocol:
(§1)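 Binding signal is each hexamer's read frequency for a factor divided by its frequency in the tag-only sample. The factors were GST-fused human transcription factors from yeast, captured on glutathione beads, DNA-barcoded and pooled with that sample. Pools were incubated with 200 nmole of a random double-stranded 16-mer DNA library in Tris/NaCl/DTT/glycerol buffer at room temperature for 30 min, then washed, crosslinked with 0.1% formaldehyde, proximity-ligated with BsaI/T4 ligase (1 h, 37 °C), PCR-amplified and sequenced on an Illumina NextSeq500.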

Another test addresses ETV5 (Homo sapiens, UniProt P41161 1-510). The conditions noted are these: protein: recombinant; tags: N-terminal GST; dsDNA, one strand shown. A digest of the protocol:
as §1

The next test concerns the target HSF1 (Homo sapiens, UniProt Q00613 1-529). The conditions noted are these: protein: recombinant; tags: N-terminal GST; chain copies: 3; dsDNA, one strand shown. An outline of the steps: as §1
A further test concerns the target T2, SPIC (Homo sapiens, UniProt Q8N5J4 1-248).
T2 sequence: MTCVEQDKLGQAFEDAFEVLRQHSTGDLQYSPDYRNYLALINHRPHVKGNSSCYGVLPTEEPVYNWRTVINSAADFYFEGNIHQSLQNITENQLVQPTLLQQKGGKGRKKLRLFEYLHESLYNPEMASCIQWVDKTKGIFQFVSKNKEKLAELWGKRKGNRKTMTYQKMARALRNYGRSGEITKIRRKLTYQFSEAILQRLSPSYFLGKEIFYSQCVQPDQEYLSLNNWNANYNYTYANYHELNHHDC
The conditions noted are these: protein: recombinant; tags: N-terminal GST; dsDNA, one strand shown. A digest of the protocol:
as §1

For a further test, the target named is ELF4 (Homo sapiens, UniProt Q99607 1-663). The settings on record: protein: recombinant; tags: N-terminal GST; dsDNA, one strand shown. A digest of the protocol:
as §1

The next test concerns the target T3, ELK4 (Homo sapiens, UniProt P28324-2 1-405).
T3 sequence: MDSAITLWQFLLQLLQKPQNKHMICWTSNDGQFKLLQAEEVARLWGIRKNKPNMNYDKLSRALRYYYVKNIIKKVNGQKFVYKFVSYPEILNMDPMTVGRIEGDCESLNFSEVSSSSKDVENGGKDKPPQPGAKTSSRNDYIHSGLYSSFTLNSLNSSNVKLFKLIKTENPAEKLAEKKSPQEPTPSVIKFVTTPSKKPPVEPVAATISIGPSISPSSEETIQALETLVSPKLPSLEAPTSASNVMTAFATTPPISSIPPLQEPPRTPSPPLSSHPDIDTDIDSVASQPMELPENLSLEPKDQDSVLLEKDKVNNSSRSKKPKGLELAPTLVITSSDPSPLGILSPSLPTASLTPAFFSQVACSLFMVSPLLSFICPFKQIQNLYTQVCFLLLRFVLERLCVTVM
The settings on record: protein: recombinant; tags: N-terminal GST; dsDNA, one strand shown. An outline of the steps:
as §1

The next test has as its target T4, ETV2 (Homo sapiens, UniProt O00321 1-342).
T4 sequence: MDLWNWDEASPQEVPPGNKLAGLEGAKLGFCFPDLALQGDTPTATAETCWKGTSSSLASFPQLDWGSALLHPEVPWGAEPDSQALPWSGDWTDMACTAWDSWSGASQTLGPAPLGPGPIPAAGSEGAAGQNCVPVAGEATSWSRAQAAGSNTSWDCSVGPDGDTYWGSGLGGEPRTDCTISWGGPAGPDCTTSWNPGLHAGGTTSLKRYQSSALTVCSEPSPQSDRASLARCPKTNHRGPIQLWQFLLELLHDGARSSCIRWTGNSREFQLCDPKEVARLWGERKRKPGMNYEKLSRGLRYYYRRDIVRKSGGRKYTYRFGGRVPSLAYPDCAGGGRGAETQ
The settings on record: protein: recombinant; tags: N-terminal GST; dsDNA, one strand shown. An outline of the steps:
as §1

For the next test, the target named is T5, ELF3 (Homo sapiens, UniProt P78545 1-371).
T5 sequence: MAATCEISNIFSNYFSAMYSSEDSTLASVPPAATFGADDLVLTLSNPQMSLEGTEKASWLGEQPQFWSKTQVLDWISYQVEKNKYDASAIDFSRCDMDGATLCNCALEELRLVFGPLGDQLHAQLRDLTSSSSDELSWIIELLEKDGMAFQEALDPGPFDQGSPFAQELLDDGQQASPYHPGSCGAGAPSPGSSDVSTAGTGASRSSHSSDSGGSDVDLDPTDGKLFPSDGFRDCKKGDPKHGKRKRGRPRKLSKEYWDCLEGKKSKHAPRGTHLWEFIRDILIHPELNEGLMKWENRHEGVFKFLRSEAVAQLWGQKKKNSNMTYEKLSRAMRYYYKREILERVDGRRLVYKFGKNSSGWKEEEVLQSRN
The conditions noted are these: protein: recombinant; tags: N-terminal GST; dsDNA, one strand shown. An outline of the steps: as §1

In a further test the target is CRX (Homo sapiens, UniProt O43186 1-299). The conditions noted are these: protein: recombinant; tags: N-terminal GST; dsDNA, one strand shown. An outline of the steps:
as §1

In a further test the target is ETV1 (Homo sapiens, UniProt P50549 1-477). The settings on record: protein: recombinant; tags: N-terminal GST; dsDNA, one strand shown. A digest of the protocol: as §1
Chain of ETV1 (P50549 whole entry): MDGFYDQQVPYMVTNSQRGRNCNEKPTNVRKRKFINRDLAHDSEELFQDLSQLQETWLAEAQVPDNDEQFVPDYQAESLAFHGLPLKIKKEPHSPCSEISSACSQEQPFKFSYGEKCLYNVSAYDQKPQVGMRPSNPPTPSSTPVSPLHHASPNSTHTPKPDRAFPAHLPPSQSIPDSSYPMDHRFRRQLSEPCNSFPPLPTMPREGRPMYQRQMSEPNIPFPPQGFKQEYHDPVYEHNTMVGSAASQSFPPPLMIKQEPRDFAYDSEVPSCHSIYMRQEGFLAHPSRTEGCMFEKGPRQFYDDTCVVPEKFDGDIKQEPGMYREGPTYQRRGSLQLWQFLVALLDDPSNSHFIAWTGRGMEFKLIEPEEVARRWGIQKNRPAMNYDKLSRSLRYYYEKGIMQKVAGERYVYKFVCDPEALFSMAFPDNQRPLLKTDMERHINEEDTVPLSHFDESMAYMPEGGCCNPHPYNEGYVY
Another test has as its target T6, ERF (Homo sapiens, UniProt P50548 1-548).
T6 sequence: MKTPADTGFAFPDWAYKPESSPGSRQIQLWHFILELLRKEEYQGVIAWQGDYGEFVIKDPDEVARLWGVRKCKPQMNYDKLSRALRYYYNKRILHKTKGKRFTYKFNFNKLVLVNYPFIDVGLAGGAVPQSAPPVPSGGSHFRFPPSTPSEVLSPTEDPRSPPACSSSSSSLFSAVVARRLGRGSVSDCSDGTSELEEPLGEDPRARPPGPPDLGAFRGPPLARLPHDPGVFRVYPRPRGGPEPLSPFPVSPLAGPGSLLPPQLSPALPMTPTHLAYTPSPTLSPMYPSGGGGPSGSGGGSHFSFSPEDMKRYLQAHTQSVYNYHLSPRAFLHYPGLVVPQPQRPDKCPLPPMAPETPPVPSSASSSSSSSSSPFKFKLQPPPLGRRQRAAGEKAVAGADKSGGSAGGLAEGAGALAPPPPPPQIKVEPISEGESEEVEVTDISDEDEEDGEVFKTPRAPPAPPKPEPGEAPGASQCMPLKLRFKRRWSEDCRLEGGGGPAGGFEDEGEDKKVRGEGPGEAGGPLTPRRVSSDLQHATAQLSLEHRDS
The settings on record: protein: recombinant; tags: N-terminal GST; dsDNA, one strand shown. A digest of the protocol: as §1

A further test concerns the target T7, ETV3L (Homo sapiens, UniProt Q6ZN32 1-361).
T7 sequence: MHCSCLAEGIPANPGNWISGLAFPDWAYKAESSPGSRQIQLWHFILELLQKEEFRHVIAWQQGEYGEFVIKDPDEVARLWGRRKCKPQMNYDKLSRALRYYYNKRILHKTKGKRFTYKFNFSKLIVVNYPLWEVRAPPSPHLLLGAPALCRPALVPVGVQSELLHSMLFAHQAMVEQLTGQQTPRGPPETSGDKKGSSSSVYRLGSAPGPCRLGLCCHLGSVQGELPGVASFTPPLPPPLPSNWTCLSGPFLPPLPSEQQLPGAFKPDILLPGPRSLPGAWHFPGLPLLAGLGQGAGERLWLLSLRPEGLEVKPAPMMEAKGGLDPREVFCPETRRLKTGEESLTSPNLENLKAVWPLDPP
The settings on record: protein: recombinant; tags: N-terminal GST; dsDNA, one strand shown. A digest of the protocol: as §1

The next test addresses T8, ETS2 (Homo sapiens, UniProt P15036 1-469).
T8 sequence: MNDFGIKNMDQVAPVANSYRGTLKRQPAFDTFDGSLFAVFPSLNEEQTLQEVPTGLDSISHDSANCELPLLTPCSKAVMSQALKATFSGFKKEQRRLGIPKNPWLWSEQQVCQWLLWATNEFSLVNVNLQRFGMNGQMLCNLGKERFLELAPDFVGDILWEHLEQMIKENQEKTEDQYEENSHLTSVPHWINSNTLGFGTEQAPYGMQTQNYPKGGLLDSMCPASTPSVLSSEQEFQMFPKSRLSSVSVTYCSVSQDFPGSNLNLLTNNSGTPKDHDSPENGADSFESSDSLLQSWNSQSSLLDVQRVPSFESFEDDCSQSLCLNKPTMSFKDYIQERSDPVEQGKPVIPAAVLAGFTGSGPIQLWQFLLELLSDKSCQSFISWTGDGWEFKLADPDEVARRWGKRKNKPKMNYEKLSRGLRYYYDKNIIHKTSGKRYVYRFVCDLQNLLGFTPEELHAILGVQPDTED
The settings on record: protein: recombinant; tags: N-terminal GST; dsDNA, one strand shown. An outline of the steps: as §1

The next test concerns the target T9, SPDEF (Homo sapiens, UniProt O95238 1-335).
T9 sequence: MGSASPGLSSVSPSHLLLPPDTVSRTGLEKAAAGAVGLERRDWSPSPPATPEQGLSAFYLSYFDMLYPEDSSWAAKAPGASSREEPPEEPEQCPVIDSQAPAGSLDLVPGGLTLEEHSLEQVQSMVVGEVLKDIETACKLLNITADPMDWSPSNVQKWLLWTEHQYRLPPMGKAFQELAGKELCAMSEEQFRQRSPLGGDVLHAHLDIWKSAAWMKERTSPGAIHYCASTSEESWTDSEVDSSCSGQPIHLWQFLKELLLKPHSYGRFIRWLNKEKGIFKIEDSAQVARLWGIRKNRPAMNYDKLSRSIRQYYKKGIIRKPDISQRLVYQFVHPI
The conditions noted are these: protein: recombinant; tags: N-terminal GST; dsDNA, one strand shown. An outline of the steps: as §1

The next test addresses T10, ETV7 (Homo sapiens, UniProt Q9Y603 1-341).
T10 sequence: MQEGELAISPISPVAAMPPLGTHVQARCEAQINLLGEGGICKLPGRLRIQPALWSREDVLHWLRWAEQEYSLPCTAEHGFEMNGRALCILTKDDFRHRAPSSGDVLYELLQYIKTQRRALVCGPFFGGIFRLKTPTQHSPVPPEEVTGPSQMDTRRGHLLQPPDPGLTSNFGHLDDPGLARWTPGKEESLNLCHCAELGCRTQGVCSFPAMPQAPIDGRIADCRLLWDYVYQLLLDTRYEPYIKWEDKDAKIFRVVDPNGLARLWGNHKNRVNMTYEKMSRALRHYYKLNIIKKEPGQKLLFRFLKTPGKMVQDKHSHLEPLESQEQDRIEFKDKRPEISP
The conditions noted are these: protein: recombinant; tags: N-terminal GST; dsDNA, one strand shown. An outline of the steps: as §1

A further test concerns the target T11, ELF5 (Homo sapiens, UniProt Q9UKW6-2 1-255).
T11 sequence: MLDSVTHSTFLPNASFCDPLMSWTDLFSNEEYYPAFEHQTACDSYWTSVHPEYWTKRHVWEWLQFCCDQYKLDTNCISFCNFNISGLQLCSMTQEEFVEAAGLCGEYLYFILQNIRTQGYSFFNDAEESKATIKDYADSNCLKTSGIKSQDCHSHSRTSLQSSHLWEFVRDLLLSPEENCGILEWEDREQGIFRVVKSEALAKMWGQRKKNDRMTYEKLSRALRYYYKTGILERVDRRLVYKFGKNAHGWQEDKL
The settings on record: protein: recombinant; tags: N-terminal GST; dsDNA, one strand shown. A digest of the protocol:
as §1

In a further test the target is T12, ETV3 (Homo sapiens, UniProt P41162-2 1-143).
T12 sequence: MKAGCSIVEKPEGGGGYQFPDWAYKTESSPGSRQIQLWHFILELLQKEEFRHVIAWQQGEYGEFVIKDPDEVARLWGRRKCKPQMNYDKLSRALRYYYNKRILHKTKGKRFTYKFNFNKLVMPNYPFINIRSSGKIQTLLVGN
The settings on record: protein: recombinant; tags: N-terminal GST; dsDNA, one strand shown. A digest of the protocol:
as §1

The target in another test is ETV6 (Homo sapiens, UniProt P41212 1-452). The settings on record: protein: recombinant; tags: N-terminal GST; dsDNA, one strand shown. A digest of the protocol: as §1
Chain of ETV6 (P41212 whole entry): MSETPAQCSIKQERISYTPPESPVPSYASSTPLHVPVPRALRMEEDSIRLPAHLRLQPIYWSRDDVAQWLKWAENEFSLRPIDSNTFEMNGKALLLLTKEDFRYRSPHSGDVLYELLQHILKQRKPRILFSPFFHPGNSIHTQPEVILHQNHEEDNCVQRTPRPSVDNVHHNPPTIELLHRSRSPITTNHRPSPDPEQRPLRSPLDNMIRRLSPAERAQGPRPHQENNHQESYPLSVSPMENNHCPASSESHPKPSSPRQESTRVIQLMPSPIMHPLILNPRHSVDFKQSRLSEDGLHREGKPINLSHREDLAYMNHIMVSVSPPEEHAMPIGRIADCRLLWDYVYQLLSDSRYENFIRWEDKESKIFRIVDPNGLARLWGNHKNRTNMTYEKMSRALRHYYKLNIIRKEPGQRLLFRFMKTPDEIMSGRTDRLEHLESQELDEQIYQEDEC

Experimental findings from paper PMC7862700, “An all-to-all approach to the identification of sequence-specific readers for epigenetic DNA modifications on cytosine” are described below.

Chain of HSF1 (Q00613 whole entry): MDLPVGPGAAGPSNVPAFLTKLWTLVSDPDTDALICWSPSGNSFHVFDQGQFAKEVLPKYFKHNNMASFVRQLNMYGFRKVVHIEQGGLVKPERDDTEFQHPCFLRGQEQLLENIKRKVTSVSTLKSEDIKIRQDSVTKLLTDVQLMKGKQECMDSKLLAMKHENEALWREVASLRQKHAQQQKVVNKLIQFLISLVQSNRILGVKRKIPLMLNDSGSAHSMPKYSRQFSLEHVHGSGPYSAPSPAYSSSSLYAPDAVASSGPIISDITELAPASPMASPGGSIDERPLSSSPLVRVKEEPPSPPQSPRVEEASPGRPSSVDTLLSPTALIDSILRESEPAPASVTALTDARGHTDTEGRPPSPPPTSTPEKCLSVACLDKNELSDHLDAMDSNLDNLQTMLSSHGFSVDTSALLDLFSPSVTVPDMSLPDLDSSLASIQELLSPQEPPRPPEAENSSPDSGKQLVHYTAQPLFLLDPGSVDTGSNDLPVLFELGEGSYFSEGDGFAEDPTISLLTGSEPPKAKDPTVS
Chain of CRX (O43186 whole entry): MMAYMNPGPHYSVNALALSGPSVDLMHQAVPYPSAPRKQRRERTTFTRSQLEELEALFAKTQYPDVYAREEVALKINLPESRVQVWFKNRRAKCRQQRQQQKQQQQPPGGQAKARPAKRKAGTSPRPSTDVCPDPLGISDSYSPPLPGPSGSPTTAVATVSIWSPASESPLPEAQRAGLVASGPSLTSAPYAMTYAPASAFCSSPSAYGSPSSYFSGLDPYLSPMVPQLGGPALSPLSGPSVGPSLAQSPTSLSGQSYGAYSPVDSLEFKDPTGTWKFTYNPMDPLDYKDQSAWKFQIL
Chain of ETV5 (P41161 whole entry): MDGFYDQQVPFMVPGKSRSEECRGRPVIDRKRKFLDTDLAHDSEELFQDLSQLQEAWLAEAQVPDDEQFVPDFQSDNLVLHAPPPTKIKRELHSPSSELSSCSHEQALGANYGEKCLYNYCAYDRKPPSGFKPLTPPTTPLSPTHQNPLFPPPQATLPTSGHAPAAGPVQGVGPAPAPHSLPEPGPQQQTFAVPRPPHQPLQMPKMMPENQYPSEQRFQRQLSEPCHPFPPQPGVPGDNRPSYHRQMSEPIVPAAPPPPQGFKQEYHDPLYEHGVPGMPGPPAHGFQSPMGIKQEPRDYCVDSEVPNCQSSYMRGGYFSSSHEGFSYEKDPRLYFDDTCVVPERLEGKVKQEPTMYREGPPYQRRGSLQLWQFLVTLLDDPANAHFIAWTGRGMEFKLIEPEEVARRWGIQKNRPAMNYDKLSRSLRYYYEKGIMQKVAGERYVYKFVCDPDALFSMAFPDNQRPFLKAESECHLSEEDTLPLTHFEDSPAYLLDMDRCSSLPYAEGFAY
Chain of ELF4 (Q99607 whole entry): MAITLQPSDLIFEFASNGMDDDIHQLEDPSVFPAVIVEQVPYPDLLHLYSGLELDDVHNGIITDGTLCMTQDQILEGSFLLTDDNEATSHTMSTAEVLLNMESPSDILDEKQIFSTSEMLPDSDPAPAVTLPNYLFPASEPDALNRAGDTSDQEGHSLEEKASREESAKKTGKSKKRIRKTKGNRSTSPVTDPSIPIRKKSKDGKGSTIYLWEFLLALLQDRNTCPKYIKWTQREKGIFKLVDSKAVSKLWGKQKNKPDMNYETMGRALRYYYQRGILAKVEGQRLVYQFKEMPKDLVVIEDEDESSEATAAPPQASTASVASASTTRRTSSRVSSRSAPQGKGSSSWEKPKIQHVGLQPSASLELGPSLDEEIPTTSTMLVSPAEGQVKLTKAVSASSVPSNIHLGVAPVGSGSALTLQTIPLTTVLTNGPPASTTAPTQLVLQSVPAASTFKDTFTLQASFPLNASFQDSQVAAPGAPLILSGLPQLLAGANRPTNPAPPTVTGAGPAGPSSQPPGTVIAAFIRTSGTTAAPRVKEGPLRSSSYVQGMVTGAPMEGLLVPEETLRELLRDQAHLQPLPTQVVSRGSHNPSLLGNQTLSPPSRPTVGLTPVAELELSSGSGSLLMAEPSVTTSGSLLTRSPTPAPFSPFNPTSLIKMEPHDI

As to CTTCTT, the binding signal was 1.48 fold enrichment (6-mer frequency, TF over GST control) with FEV; 1.59 fold enrichment (6-mer frequency, TF over GST control) in the test with ETV5; 1.84 fold enrichment (6-mer frequency, TF over GST control) with HSF1; 1.61 fold enrichment (6-mer frequency, TF over GST control) with SPIC; 1.6 fold enrichment (6-mer frequency, TF over GST control) in the test with ELF4; 1.58 fold enrichment (6-mer frequency, TF over GST control) in the test with ELK4. The binding signal was 1.53 fold enrichment (6-mer frequency, TF over GST control) in the test with ETV2; 1.45 fold enrichment (6-mer frequency, TF over GST control) in the test with ELF3; 1.89 fold enrichment (6-mer frequency, TF over GST control) in the test with CRX; 1.48 fold enrichment (6-mer frequency, TF over GST control) with ETV1; 1.53 fold enrichment (6-mer frequency, TF over GST control) with ERF; 1.59 fold enrichment (6-mer frequency, TF over GST control) with ETV3L. Besides, the binding signal with ETS2 is 1.35 fold enrichment (6-mer frequency, TF over GST control); with SPDEF, 1.54 fold enrichment (6-mer frequency, TF over GST control); with ETV7 it was 1.44 fold enrichment (6-mer frequency, TF over GST control); with ELF5, 1.65 fold enrichment (6-mer frequency, TF over GST control); in the test with ETV3 it was 1.6 fold enrichment (6-mer frequency, TF over GST control); with ETV6, 1.64 fold enrichment (6-mer frequency, TF over GST control).
